From PubChem BioAssay
Lassa entry: Lassa virus entry inhibition; Lassa virus pseudotyped entry inhibition, cell-based qHTS; Potency, µM (titrated, usually from 49.2 µM), for inactives: top-dose activity change, negative = inhibition, hits mostly inhibitors; 4.1% of 18,000 active; AID 720533
Marburg entry: Marburg virus entry inhibition. Marburg virus pseudotype entry/binding inhibition, cell-based. Potency, µM (titrated, usually from 49.2 µM), without a hit: top-dose activity change, negative = inhibition, usual class: inhibitors. 6.5% of 18,000 active
* marks the source's active call; other numbers are inactive results; u = inconclusive; x = not tested or not shown; ! = repeats disagree; [ ] = dose if it differs, or a comment. Only some compounds are listed: those with a hit (about 8% of all), similar ones and a draw of the others. Calls follow the shape of the full dose curve; tested in HEK293 cells. % is scaled to controls: 0 for no effect and ±100 for the full control effect; potency is read from the fitted curve at half-maximal effect.

SMILES	Lassa entry	Marburg entry
CCCCCCN1C[C@@H](O)[C@H](n2cc(COC(=O)c3ccccc3)nn2)C[C@H]1c1ccccc1	7%	-23%
c1ccc2c(c1)OC[C@@H](C1=NCCN1)O2	u	11µM*
CCC(C)(C)c1ccc(O)cc1	-2%	13%
Cc1cccc2c(N3CCCC3)nc(CNS(=O)(=O)c3ccccc3F)nc12	5%	u
CC(C)=CC1C(CO)C1(C)C (stereo unspecified)	-6%	11%
CC[C@H](C)[C@H](NC(=O)[C@H](CC(C)C)NC(=O)[C@H](CC(N)=O)NC(=O)[C@@H](NC(=O)[C@@H](N)Cc1ccc(O)cc1)[C@@H](C)CC)C(=O)N[C@@H](Cc1ccc(O)cc1)C(=O)N[C@@H](CCCN=C(N)N)C(=O)N[C@@H](CC(C)C)C(=O)N[C@@H](CCCN=C(N)N)C(=O)N[C@@H](Cc1ccc(O)cc1)C(N)=O	-4%	-17%
CC(=O)Oc1ccc(C(=C2CCCCC2)c2ccc(OC(C)=O)cc2)cc1	-4%	-3%
OC[C@@H](O)[C@H]1O[C@@H]2O[C@H](C(Cl)(Cl)Cl)O[C@@H]2[C@H]1O	u	-22%
O=C1C=CC(=C(c2ccc(O)cc2)c2ccc(O)cc2)C=C1	8.9µM*	13µM*
CN(C(=O)c1cnn(-c2ncc3c(n2)-c2ccccc2CCC3)c1C1CC1)C1CCOC1 (stereo unspecified)	-8%	29%
CC(=O)OC[C@H]1O[C@H](C#Cc2ccccc2Cl)C=C[C@H]1OC(C)=O	-5%[8.59 µM]	-1%[8.59 µM]
COC1=C(C(=O)c2ccccc2)C(=O)[C@@]2(CC=C(C)C)C[C@H](C(=O)OCC(F)(F)F)C(C)(C)[C@@]1(CC=C(C)C)C2=O	2%[8.59 µM]	33%[8.59 µM]
COc1cccc(C=NNc2ncnc3c2cnn3-c2cccc(OC)c2)c1	-45%	-19%
COc1ccc(C2/C=C\C(c3ccc(OC)cc3)N(Cc3ccc(F)cc3)C(=O)C(=O)N2Cc2ccc(F)cc2)cc1 (stereo unspecified)	-24%	10µM*
O=C1CCCCC2CCCCN12 (stereo unspecified)	3%[107 µM]	0%[107 µM]
COC(=O)[C@@H]1CCCN1Cc1ccc2c(c1)CN(Cc1ccc3c(c1)CCO3)CCO2	1%	-14%
CCCCCCCC/C=C\CCCCCCCC(=O)N[C@H](CO)Cc1ccc(O)cc1	14µM*	u
C[N+]1(C)CCc2cc3c(cc2[C@@H]1[C@@H]1C(=O)Oc2c1ccc1c2OCO1)OCO3	-15%	5%
CN(C)CC(C)(O)c1ccc2c(c1)CN(Cc1cnn(-c3ccccc3)c1)CCO2 (stereo unspecified)	-13%	-16%
O=c1c(O)cc(C2Oc3cc(O)cc(O)c3CC2O)cc2c(C3Oc4cc(O)cc(O)c4CC3O)cc(O)c(O)c12 (stereo unspecified)	5%	13µM*
C/C=C/c1ccc(OC)cc1	-3%	16%
Cc1cc2c(c(-c3cnccn3)c1)OC(CNC(=O)c1c(F)cccc1Cl)C2 (stereo unspecified)	-12%	u
CO[C@H]1[C@H](NC(=O)c2ccco2)c2ccccc2C12CCN(Cc1cccn1-c1ccccn1)CC2	-11%	u
CN1C2CCC1CC(OC(c1ccccc1)c1ccc(Cl)cc1)C2 (stereo unspecified)	11µM*	4µM*
C=CC(C)(C)c1c2c(c(O)c3c(=O)c4ccc(O)c(O)c4oc13)C=CC(C)(C)O2	u	20µM*
SMILES	Lassa entry	Marburg entry
COC(=O)C1=C(C(=O)OC)[C@@H]2N(C)c3ccccc3[C@@]23CCC(=O)N(CC(C)C)C3=N1	1%[8.59 µM]	8%[8.59 µM]
COC(=O)[C@H](Cc1ccccc1)NC(=O)O[C@@H]1C(=O)c2cc(OC)ccc2O[C@H]1c1cccc(OC)c1	21%	43%
Cc1[nH]c(/C=C2\C(=O)Nc3ccc(S(=O)(=O)N(C)c4cccc(Cl)c4)cc32)c(C)c1C(=O)N1CCN(C)CC1	u	10µM*
COc1cc2c(cc1O)CCN[C@]21CS[C@@H]2c3c(OC(C)=O)c(C)c4c(c3[C@H](COC1=O)N1[C@@H]2[C@H]2c3c(cc(C)c(OC)c3O)C[C@@H]([C@@H]1O)N2C)OCO4	40µM*!	u
C[C@H]1C(C(=O)N2CCCC2)=Cc2[nH]c(=O)[nH]c2C=C1c1ccccc1	4%[8.59 µM]	18%[8.59 µM]
COc1ccc2cc(CNCc3nonc3C)c(N3CCCC(CO)C3)nc2c1 (stereo unspecified)	-2%	-30%
COc1cc(CCN2C(=O)NC(c3ccccc3)C(C(C)=O)=C2C)cc(OC)c1OC (stereo unspecified)	9%[8.59 µM]	6%[8.59 µM]
C[C@@]12CC[C@@H]3c4ccc(O)cc4C[C@H](CCCCCCCCCS(=O)CCCC(F)(F)C(F)(F)F)[C@H]3[C@@H]1CC[C@@H]2O (stereo partly specified)	u	11%
CCC1=CC2CN3CCc4c([nH]c5ccccc45)[C@@](C(=O)OC)(C2)[C@@H]13	u	7.9µM*
CNC(=O)c1ncccc1Nc1nc(Nc2cc3c(cc2OC)CCCN3C(=O)CN(C)C)nc2[nH]ccc12	u	2.5µM*
O=C(c1nc2ncccn2n1)N1CCOc2ccc(C(O)C(c3ccccc3)c3ccccc3)cc2C1 (stereo unspecified)	-18%	4%
C(=C\c1ccccc1)/CN1CCN(CCOC(c2ccccc2)c2ccccc2)CC1	32µM*	8.9µM*
CCCCOc1ccc(C(=O)CCN2CCCCC2)cc1	-9%	u
O=C(NC1CC1)c1ccc(NC(=O)C2CCC2)cc1	20%	19%
CN1C(=O)c2ccccc2C1=O	-1%[107 µM]	19%[107 µM]
C[C@H]1CC[C@H]2C(=O)N(Cc3ccccc3)C[C@@H](O)CN2[C@H]1c1ccc(Br)cc1	7%[8.59 µM]	-33%[8.59 µM]
COc1cccc([C@@H]2Oc3ccc(Br)cc3C[C@@H]2OC(=O)N[S+](=O)([O-])c2ccc(C)cc2)c1	3%[8.59 µM]	-4%[8.59 µM]
c1ccc2c(N3CCNCC3)nc(-c3ccc4c(c3)OCO4)nc2c1	-9%	10µM*
O=c1cc(-c2cccc(O)c2)oc2ccc(O)cc12	u	77%
COc1ccc(CCN(C)CCCC(C#N)(c2cc(OC)c(OC)c(OC)c2)C(C)C)cc1OC (stereo unspecified)	-10%	32µM*
CC[C@@H](CO)NCCN[C@@H](CC)CO	-1%[17.8 µM]	-21%[17.8 µM]
COc1cc(OC)c2c(-c3ccccc3)cc(=O)oc2c1C(CCN1CCOCC1)c1ccc(N(C)C)cc1 (stereo unspecified)	u	10µM*
Cn1cc(CN2CCOc3ccc(C(O)C4CCCCC4)cc3C2)cn1 (stereo unspecified)	4%	-25%
CCCCCCCCCCOc1cc(OCCCCCCCCCC)cc(N(CC(=O)O)CC(=O)O)c1	3%	5%
CC12C(=O)OC(=O)C1(C)C1CCC2O1 (stereo unspecified)	2.8µM*	3.5µM*
SMILES	Lassa entry	Marburg entry
CN(C)CCc1c[nH]c2ccccc12	-16%[107 µM]	u
C[C@@H]1CN(Cc2ccc3c(c2)CN(Cc2cccc4c2OCO4)CCO3)C[C@H](C)O1	-1%	-29%
OC/C=C/c1ccccc1	-13%	8%
COC(=O)N[C@H](CC(C)=O)c1ccc2c(c1)OCO2	-15%[8.59 µM]	-17%[8.59 µM]
Cc1cnc(SCc2ccccn2)nc1C1CCCN(C(=O)c2scc3c2CCCC3)C1 (stereo unspecified)	u	10µM*
CCCCC/C=C\C[C@@H](O)/C=C/C=C/C=C/[C@@H](O)CCCC(=O)O	2%	-7%
CC[C@H](C)[C@H](NC(=O)[C@H](Cc1cnc[nH]1)NC(=O)[C@@H](NC(=O)[C@H](CCCNC(=N)N)NC(=O)[C@H](CCCCN)NC(=O)[C@H](CCCNC(=N)N)NC(=O)[C@H](CCCCN)NC(=O)[C@@H](N)CC(N)=O)[C@@H](C)CC)C(=O)NCC(=O)N1CCC[C@H]1C(=O)NCC(=O)N[C@@H](CCCNC(=N)N)C(=O)N[C@@H](C)C(=O)N[C@@H](Cc1ccccc1)C(=O)N[C@@H](Cc1ccc(O)cc1)C(=O)N[C@H](C(=O)N[C@H](C(=O)N[C@@H](CCCCN)C(=O)N[C@@H](CC(N)=O)C(=O)N[C@H](C(=O)N[C@H](C(=O)NCC(=O)N[C@H](C(=O)N[C@H](C(=O)N[C@@H](CS)C(=O)O)[C@@H](C)CC)[C@@H](C)O)[C@@H](C)CC)[C@@H](C)CC)[C@@H](C)O)[C@@H](C)O	-5%	-39%
Cc1ccc(CN2C[C@@H](Sc3nc(C)cc(C)n3)C[C@H]2C(=O)N2CCN(c3ccccc3F)CC2)cc1	-28%	-9%
CCCCCCCCCCCCC/C=C/[C@@H](O)[C@H](CO)NC(C)=O	1%	7%
CCOC(=O)C1OC1C(=O)N[C@@H](CC(C)C)C(=O)NCCC(C)C (stereo partly specified)	-4%	5µM*
